p53ts 39C kill: qHTS Screen for Compounds that Selectively Target Cancer Cells with p53 Mutations: Cytotoxicity of p53ts Cells at the Nonpermissive Temperature; H1299-p53A138V viability at 39C, ATP luminescence, 24 h; 130,000 tested, 1.5% active; Potency, µM (doses to about 46.1 µM), for the others: top-dose activity change, negative = cell killing, most hits filed as cytotoxic; AID 902, 2007; note: potency is the fitted concentration of half-maximal effect; % is set by controls: 0 for no effect and ±100 for the full control effect; nearly all actives have a fitted effect of over 55% in size
Epigenetic mod: qHTS Assay for Epigenetic Modulators. 68,000 tested, 0.09% active. Potency, µM (top dose mostly 46.1 µM), inactives show top-dose GFP derepression (activation). mouse C127i GFP locus derepression, cytometry, 30 h. AID 597, 2007; note: % of control where 0% means no effect
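Derepression screen: silenced CMV-GFP reporter in murine C127i cells, 30 h compound incubation at 37 C, washed cells imaged by laser-scanning cytometer to enumerate GFP-expressing objects of 20 to 120 um.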
Imprint erasure: qHTS Assay for Compounds that Induce Erasure of Genomic Imprints; mouse ES Peg3-LacZ reporter, beta-gal luminescence, 40 h; Potency, µM (highest dose often 60.7 µM), for inactives: at the highest dose activity change, positive = activation, most hits filed as activators; 110,000 tested, 0.02% active; note: potency is the fitted concentration of half-maximal effect
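Gelatin-coated wells received 300 freshly trypsinized female ES cells with a Peg3LacZ-Neo reporter on the maternal allele, then incubated 40 hours at 37C. BetaGlo was added for 5 minutes at room temperature before a single luminescence read.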
HBB splice mod: qHTS Assay for Modulators of Hemoglobin Beta Chain Splicing; HBB splicing reporter cell assay, activation; EGFP reporter with mutant IVS2-654 intron; response scale: normalised to 500 nM splice-correcting PNA; Potency, µM (top dose mostly 46.1 µM), without a hit: at the top dose activation, hits mostly activators; 65,000 tested, 0.06% active; AID 925, 2007; note: potency is the fitted concentration of half-maximal effect; 0% is about no effect
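Compounds were applied for 2 days to HeLa EGFP-654 cells, 500/well in Optimem with 2% FCS. The reporter's EGFP is disrupted by mis-splicing of beta-globin intron IVS2-654. Readout: summed well GFP fluorescence from 488 nm laser scanning; reference was 500 nM antisense […] 654 PNA.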
p53ts 32C tox: qHTS Screen for Compounds that Selectively Target Cancer Cells with p53 Mutations: Cytotoxicity of p53ts Cells at the Permissive Temperature. 130,000 tested, 0.93% active. H1299-p53A138V at 32C, ATP luminescence viability, 24 h. Potency, µM (highest dose often 46.1 µM), for the others: top-dose activity change, negative = cytotoxicity, actives largely listed as cytotoxic;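 note: potency is the fitted concentration of half-maximal effect; 0% = DMSO and -100% = full killing by reference compound; nearly all actives have a fitted effect of over 55% in size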
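Viability by ATPlite luminescence after 24 h compound treatment (up to 46 uM) at the permissive 32C. Cells are H1299 carrying p53 A138V. Scale runs from DMSO basal to 100 uM tamoxifen as full kill; AC50 from Hill fits.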
UbGFP stabilizer: Ubiquitin-GFP Assay; Ubiquitin-GFP reporter cells, proteasome inhibition, GFP fluorescence; response scale: untreated = 0%, 10 µM MG-132 = 100%; Potency, µM (titrated, usually from 45.9 µM), for inactives: at the highest dose activation (GFP accumulation), most hits filed as activators; 67,000 tested, under 10 active; active = well fitted activation curve with a large enough effect, not every such curve was filed as active; inconclusive = small, poorly fitted or top-dose-only effect, or another doubt; inactive = no such curve, though single readings can be large or run the other way; note: potency is the fitted concentration of half-maximal effect
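GFP accumulation read-out: laser plate cytometry counting ubiquitin(G76V)-GFP-expressing U2OS cells after 4 hr compound exposure at 37 °C. Titrations spanned 46 uM to 2.9 nM; 0% = basal, 100% = 10 uM MG-132; concentration-response curves fitted.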
* = called active by the depositor; ? = inconclusive; · = no result shown; [ ] = remark or other dose. A selection: hits, their analogues and other compounds. The true share with any hit is near 1.6%. Unless noted, calls come from the whole dose curve; as a rule, active = well fitted curve in the direction sought with a large enough effect; inconclusive = small, poorly fitted or top-dose-only effect, or another doubt; inactive = no such curve, though single readings can be large; an effect the other way counts as inactive or inconclusive.

SMILES | p53ts 39C kill | Epigenetic mod | Imprint erasure | HBB splice mod | p53ts 32C tox | UbGFP stabilizer
O=C(Nc1ccc2oc(-c3ccc(Br)cc3)nc2c1)c1cc2ccccc2o1 | 8% | · | 2%[10.9 µM] | · | -2% | ·
CC(=O)NC1=C(NC2CCS(=O)(=O)C2)C(=O)c2ccccc2C1=O (stereo not given) | ? | · | · | · | 16µM* | ·
COC(=O)c1ccccc1NC(=O)Nc1cccc(OCc2cc(=O)n3cccc(C)c3n2)c1 | -26% | · | -18%[10.9 µM] | · | 3% | ·
CCOC(=O)c1c(S(=O)(=O)NCC(=O)N(C)c2ccc(C)cc2)c(C)n(C)c1C | -13% | · | -6%[10.9 µM] | · | 14% | ·
CC(=O)c1ccc(S(=O)(=O)Nc2cccc(-c3ccc(N4CCCCC4)nn3)c2)cc1 | 5µM* | · | -17%[10.9 µM] | · | 10µM* | ·
CCc1ccc(-n2c(=O)c3ccccc3n(Cc3ccccc3C#N)c2=O)cc1 | 7% | · | -5%[10.9 µM] | · | 2% | ·
O=S(=O)(c1ccc(S(=O)(=O)N(Cc2ccc(F)cc2)C2CCCC2)cc1)N1CCCC1 | 3% | -1% | -14% | · | 7% | -5%
C=CC(=O)OCCOCCOC(=O)C=C | 32µM* | · | -27% | 1% | -1%[1.84 µM] | ·
CCOc1ccc(-c2cc(C(=O)N3CCN(c4cccc(C)c4)C(C)C3)c3ccccc3n2)cc1 (stereo not given) | ? | · | -2%[10.9 µM] | · | ? | ·
COc1ccc(CCC(=O)NC2CC(=O)N(c3ccc(F)cc3)C2)cc1 (stereo not given) | 6% | · | 8%[10.9 µM] | · | 3% | ·
Cc1ccc(NC(=O)c2nc(S(=O)(=O)Cc3ccc(F)cc3)ncc2Cl)cc1C | 2.5µM* | · | -40%[10.9 µM] | · | 16µM* | ·
Cc1ccc(NC(=O)NCC2CCN(Cc3cccc(Cl)c3)CC2)cc1Cl | 16µM* | · | -19%[10.9 µM] | · | -18% | ·
CC(=O)NC(CCS(C)(=O)=O)C(=O)Nc1cc(C)on1 (stereo not given) | 2% | · | 5% | 0% | -3% | 3%
c1ccc(-c2cccc(N3CC4(CCNCC4)C3)c2)cc1 | ? | 0%[9.22 µM] | · | 1% | -6% | 0%
COc1ccc(C(=O)Nc2cc(OC)nc(OC)n2)cc1 | 10µM* | · | · | · | 16µM* | ·
CC(C)C[C@@H](CC(=O)N[C@@H](CCC(=O)O)CC(=O)O)NC(=O)[C@@H]1CNCC[C@H]1NC(=O)C[C@H](CCCN)NC(=O)C[C@H](Cc1ccccc1)NC(=O)[C@@H]1CNCC[C@H]1N | · | · | · | 1% | · | ·
Cc1c(Cl)cccc1Nc1nn2c(=O)c3ccc(C(=O)NCCc4ccccc4)cc3nc2s1 | ? | · | -33%[10.9 µM] | · | ? | ·
CCOC(=O)c1ccc(N2C(=O)c3n[nH]c(-c4cccs4)c3C2c2cccc(F)c2)cc1 (stereo not given) | 6.3µM* | · | -7%[10.9 µM] | · | 17% | ·
O=C(CCS(=O)(=O)c1nc(-c2cccs2)cc(C(F)(F)F)n1)Nc1cccc(O)c1 | 13µM* | · | 7%[10.9 µM] | · | ? | ·
COc1cccc(Cn2c(=O)c(-c3cc(F)cc(F)c3)nc3cnc(N4CCNCC4)nc32)c1 | 16µM* | -3%[9.22 µM] | -41% | -2% | ? | -5%
O=C(N/N=C1\CCc2ccccc21)c1ccccc1O | 4.5µM* | · | · | · | · | ·
O=Cc1ccc(OC2C=CC(C#Cc3ccccc3)OC2CO)cc1 (stereo not given) | 5%[9.22 µM] | · | · | 1%[9.22 µM] | 10%[9.22 µM] | ·
O=C1c2ccccc2C(=O)C1c1ccc2ccccc2n1 | 2.5µM* | -6%[20.6 µM] | 9% | -1% | ? | ·
CC1=C(/C=C/C(C)=C/C=C/C(C)=C/C(=O)O)C(C)(C)CCC1 | 16% | 10µM* | ? | · | 8% | ·
CC1CC[C@@]2(OC1)OC1CC3C4CC=C5CC(O)CC[C@@]5(C)C4CC[C@]3(C)C1C2C (stereo not given in full) | 1% | · | 1% | · | 2% | ·
SMILES | p53ts 39C kill | Epigenetic mod | Imprint erasure | HBB splice mod | p53ts 32C tox | UbGFP stabilizer
CCOC(=O)C1(N(CC)CC)Sc2cc(C)ccc2NC1=O (stereo not given) | 16µM* | 3% | -30% | -5% | -18% | -10%
COc1ccccc1Nc1nnc(SCC(=O)N2CCCC2)s1 | -19% | 3% | -78% | 2% | -5% | -1%
O=c1c(-c2cc(F)cc(F)c2)nc2cnc(N3CCNCC3)nc2n1Cc1ccc(F)cc1 | ? | -5%[9.22 µM] | -47% | -1% | ? | 8%
Cc1ccccc1CNC(=O)c1ccc(NC(=O)c2nsc3ccccc23)cc1 | ? | · | -5%[10.9 µM] | · | ? | ·
CSc1cccc(NC(=O)CN(C2CCCCC2)S(C)(=O)=O)c1 | 14% | 0% | -18% | -2% | 5% | 1%
COc1ccc(C(=O)c2c[nH]c3ccccc23)cc1 | 10µM* | -2% | -26% | -3%[0.0738 µM] | 7.9µM* | -3%[9.17 µM]
Cc1cc(C)cc(C(=O)Nc2ccc(-c3nc4ncccc4o3)cc2)c1 | 10µM* | · | -6%[10.9 µM] | · | -22% | ·
CC(C)c1ccc2oc(-c3cc(N)ccc3O)nc2c1 | 16µM* | 0% | -70% | -3%[0.0738 µM] | 13µM* | -3%[9.17 µM]
COc1ccccc1CNc1ccnc(-c2ccoc2)n1 | -14% | 0%[9.22 µM] | -10% | -1% | -4% | 2%
O=C(NCc1ccccc1)c1ccc2c(c1)N(Cc1cccc(Cl)c1)C(=O)c1ccccc1S2(=O)=O | 15% | · | -11%[10.9 µM] | · | -6% | ·
COc1ccc(CNc2ncnc3c2cnn3-c2ccc(Cl)cc2)cc1 | 7% | · | 21%[10.9 µM] | · | 5% | ·
N#CC(=C1CCCC1)c1nc(-c2ccccc2O)cs1 | 13µM* | -1% | -75% | 0%[57.5 µM] | 10µM* | 1%
Cc1ccc2nc3ccc(N4CCN(C)CC4)nn3c(=O)c2c1 | ? | 6% | -15% | 0% | 4µM* | 9%
Cc1ccc(S(=O)(=O)c2c(O)cc(C)c(NS(=O)(=O)c3ccc(Br)cc3)c2C)cc1 | ? | · | 8%[10.9 µM] | · | 21% | ·
COc1cc(C(=O)NC(c2ccccc2Cl)c2cc(Cl)c3cccnc3c2O)cc(OC)c1OC (stereo not given) | ? | · | -34%[10.9 µM] | · | ? | ·
COc1ccc(C(=O)NCC(c2ccc3c(c2)OCO3)N2CCN(c3ccc(F)cc3)CC2)cc1 (stereo not given) | -5% | · | 11%[10.9 µM] | · | 8% | ·
c1csc(-c2nnc(-c3ccc(N4CCOCC4)cc3)o2)c1 | 13µM* | 2% | -63% | 0%[57.5 µM] | 13µM* | 3%
CCN1CCN(Cc2ccccc2NC(=O)Nc2ccc(C)cc2)CC1 | -9% | 0% | -11% | 1% | -18% | -1%
CCOc1ccc(-c2cc(C(=O)N3CCN(C)CC3)c3ccccc3n2)cc1 | 4µM* | 2% | -10% | -1%[57.5 µM] | 2.5µM* | -1%
COC(=O)c1ccc(C2C=C(c3ccc(Cl)cc3)Nc3nc4ccccc4n32)cc1 (stereo not given) | 11µM* | · | -20%[10.9 µM] | · | 8.9µM* | ·
CCC(=O)N1CCc2cc(S(=O)(=O)NC(C(=O)NCCc3ccc(OC)c(OC)c3)C(C)C)ccc21 (stereo not given) | 18% | · | -9%[10.9 µM] | · | 4% | ·
C=CCNc1ncnc2c1cnn2-c1cccc(C)c1 | ? | · | -41% | 0% | ? | 19%
O=C(Nc1c(C(=O)Nc2cccc(F)c2)oc2ccccc12)c1ccc2c(c1)OCO2 | -14% | 0% | -3% | 0% | -19% | 7%
COc1ccc(CNC(=O)C(C#N)c2nc3ccccc3nc2N2CCCC2)cc1 (stereo not given) | -6% | ? | -8% | 13µM* | -1% | ?

Screening data: PubChem, National Center for Advancing Translational Sciences (NCATS)
